# Compound activity (PubChem BioAssay)
# MARV entry inh – inhibitors of Marburg virus binding or cell entry | Marburg virus pseudotyped entry inhibition, cell reporter | Potency, µM (titrated, usually from 37.8 µM), for the others: at the highest dose activity change, negative = inhibition, actives largely listed as inhibitors | 300,000 compounds, 1.8% hits | AID 540276; calls by dose curve; tested in HEK293 cells; note: potency is the fitted concentration of half-maximal effect; % is set by controls: 0 for no effect and ±100 for the full control effect
# CHX counter – counter-screen hit for Shiga toxin inhibitors, cycloheximide; cell reporter, cycloheximide protein synthesis inhibition counterscreen; max response, %; 300,000 compounds, 12% hits; in the data active = max response mostly above about 13%, no sharp cut-off; inactive = mostly below about 14%; note: read at 38.3 µM for the half of the compounds with a filed dose; 0% is about no effect
# Lassa entry inh – blocks Lassa virus binding to or entry into cells; AID 540256; Lassa virus pseudotype entry inhibition, cell reporter; Potency, µM (top dose mostly 37.9 µM), inactives show at the highest dose activity change, negative = inhibition, most hits filed as inhibitors; 300,000 compounds, 1.2% hits; calls by dose curve; tested in HEK293 cells; note: potency is the fitted concentration of half-maximal effect; % is set by controls: 0 for no effect and ±100 for the full control effect; nearly all actives have a fitted effect of over 50% in size
# Shiga toxin inh – Shiga toxin inhibition; 290,000 compounds, 9.2% hits; Vero cells, Shiga toxin protein synthesis inhibition reporter; AID 2315; inhibition, % at 38.7 µM; in the data active = inhibition mostly above about 28%, no sharp cut-off; inactive = mostly below about 43%; note: 0% is about no effect
# * = called active by the depositor; ? = inconclusive; . = not tested or not shown; [ ] = remark or other dose. The list is not random: actives were taken first. Their share in the collection is about 12%.
SMILES,MARV entry inh,CHX counter,Lassa entry inh,Shiga toxin inh
CN(C)C(CNC(=S)Nc1cccc(Cl)c1)c1ccccc1 (centres undefined),?,-5,?,-2
Cc1c(Cl)cccc1-c1ccc(CNc2ccc3[nH]c(=O)[nH]c3c2)o1,-3%[46.1 µM],.,9%[46.1 µM],.
Cc1nc(NC(=O)c2ccccc2)nc2cc3c(cc12)OCO3,?,46*,?,92*
COc1ccc(/C=N/NC(=S)N[C@H]2CC3CCC2C3)cc1 (some centres undefined),-3%[46.1 µM],13*,-22%,18
CC1(C)Cc2nc3sc4c(=O)[nH]cnc4c3cc2CS1,20%[46.1 µM],10*,9%,15
O=C1N=C(N2CCC(Cc3ccccc3)CC2)S/C1=C/c1cn[nH]c1-c1ccccc1,10µM*,7,?,-18
CCCNC(=O)C1(O)c2cc(Br)ccc2NC(=O)N1c1ccc(Cl)cc1 (centres undefined),.,-5,.,-16
Cc1ccc(-c2nc3ccccc3[nH]2)cc1NC(=S)NC(=O)c1ccccc1Br,?,13,?,4
COc1cccc(NC(=O)CSc2nc(=O)n(Cc3ccncc3)c3c2CCCC3)c1,1%,.,-3%,.
COc1ccc(-c2c3c(=O)n(C)c(=O)n(C)c3cn2Cc2cccnc2)cc1,19%,17*,22%,126*
O=C(NCCCl)Nc1cccc(Br)c1,13%[46.1 µM],-3,11%[46.1 µM],-4
NCCCCCCNc1nc2c(N)ncnc2n1[C@@H]1O[C@@H]2COP(=O)(O)O[C@H]2[C@H]1O,.,10,.,-7
Cc1ccc(C(=O)O)c(C(=O)Nc2nc3ccccc3s2)c1,.,2,.,-2
Cc1ccc(C(=O)NC(=S)NNC(=O)c2ccccc2[N+](=O)[O-])cc1,17%[46.1 µM],9,14%,28
Cn1c(SCC(=O)c2ccc(F)cc2)nnc1-c1ccccc1Br,?,.,-14%[46.1 µM],.
Cc1ccc2c(c1)c1c(c(=O)n(-c3ccccc3C)c(=O)n1CC(=O)NCc1ccccc1)n2C,.,.,-6%[46.1 µM],.
O=C(COC(=O)c1ccccc1Br)NCCN1C(=O)CSC1=O,-5%[46.1 µM],20*,.,109*
Cc1ccc(C(=O)NCCc2c[nH]c3ccccc23)s1,?,52*,.,85*
CCOc1cccc2sc(N(Cc3cccnc3)C(=O)c3ccco3)nc12,.,.,-17%[46.1 µM],.
CC(C)(C)c1ccc(/C=N/NC(=O)Cc2c[nH]c3ccccc23)cc1,15µM*,4,?,-5
Cc1ccc(NC(=O)CSc2nnc(-c3cccs3)o2)cc1S(=O)(=O)N1CCCCC1,-8%,-4,6%,-16
Cc1c2cnn(CC(=O)Nc3cccc(C(F)(F)F)c3)c(=O)c2c(C)n1Cc1ccccc1Cl,?,.,19%[46.1 µM],.
CC(=O)Nc1ccc2c(c1)ncn2C,3%,-2,7%,-4
Cc1cccc(CC(=O)NC2CCN(C)CC2)c1,.,3,.,.
CCOc1ccc(NC(=O)COC(=O)C2(C)CC2(Cl)Cl)c([N+](=O)[O-])c1 (centres undefined),?,18*,11%,45*
SMILES,MARV entry inh,CHX counter,Lassa entry inh,Shiga toxin inh
Cc1cc(/C=C2/C(=O)N(C)C(=S)N2C)c(C)n1C1CC1,-19%,14*,1%,20
O=C1CN(C(=O)COC(=O)CCC(=O)c2ccc3c(c2)OCCO3)c2ccccc2N1,-4%,19*,18%,35
CCCn1nnc(NC(=O)/C=C/c2ccco2)n1,0%[46.1 µM],14,17%,17
Cc1ccc(Nc2nc(CSc3nnnn3-c3ccccc3)cs2)cc1,?,16,?,36
O=C1CCN(Cc2ccccc2)CCN1CCSc1ccccc1,.,42*,.,41*
Cc1ccc(C(=O)NCc2ccc3c(c2)OCO3)cc1S(=O)(=O)N1CCCCC1,-20%,-1,?,0
Cc1cc(Cl)c(S(=O)(=O)N2CCCCCC2)cc1OCC(=O)NC1CCCCC1,-17%,0,-5%,13
Cc1cccc(-c2nc(SCC(=O)N(C)c3ccccc3)c3c(=O)n(C)c(=O)n(C)c3n2)c1,.,.,17%[46.1 µM],.
COCCn1c(C(F)(F)F)ccc(NC(=O)c2ccccc2)c1=O,?,48*,?,51*
COc1ccc(CC(=O)NNc2ncnc3c2cnn3-c2ccc(C)cc2)cc1OC,?,15*,-3%,33
CCc1ccc(-c2nc(CN3CCC(C(=O)NCc4ccc(F)cc4)CC3)c(C)o2)cc1,21µM*,29,?,36
CSc1ccc(CN(C)C(=O)c2cc(=O)c3ccccc3o2)cc1,0%[46.1 µM],-1,-2%[46.1 µM],11
Cc1c(Cl)cccc1NC(CC(=O)c1ccccc1)C(=O)O (centres undefined),-4%,70*,?,150*
O=C(NC1CC2CCCC(C1)N2Cc1ccccc1)c1cccc(Cl)c1 (centres undefined),1.3µM*,7,1%,5
Nn1c(SCC(=O)NCC2CCCO2)nnc1-c1ccc(OC(F)F)cc1 (centres undefined),14%[46.1 µM],.,5%,.
CCC(Oc1ccccc1)C(=O)N1CCN(Cc2cc(=O)n3nc(-c4cccc(C)c4)sc3n2)CC1 (centres undefined),.,.,10%[46.1 µM],.
Cc1ccc[n+](-c2[nH]c(=O)sc2/C=N/N=C(\[O-])c2cccnc2)c1,8%[46.1 µM],-2,10%[46.1 µM],28
O=C(NNC1=C(C(=O)C(F)(F)F)CCC1)c1ccccc1O,-21%,32,-10%,37*
CNC(=O)NC(=O)C(C)OC(=O)c1c2c(nc3ccccc13)/C(=C/c1cccs1)CC2 (centres undefined),?,32*,?,23*
CCCn1c(-c2ccc(OC)cc2)nc2nc3ccccc3nc21,10%,11,-4%,3
C/C(=N\NC(=O)c1ccc(CSc2nncn2C)cc1)c1cccs1,?,28*,-23%[46.1 µM],107*
Cc1ccc(SCC(=O)Nc2cccc(NC(=O)c3ccco3)c2)cc1,-2%,9,-3%,15
N#Cc1nc(COc2ccc(Br)cc2)oc1N1CCCCCC1,.,9,.,-3
COc1ccc(NC(=O)CN(C)S(=O)(=O)c2cccs2)cc1,-21%,29*,?,40*
CCc1ccc(C(=O)c2cn(CC(=O)Nc3cc(OC)ccc3OC)c3nc(C)ccc3c2=O)cc1,.,.,13%[46.1 µM],.
SMILES,MARV entry inh,CHX counter,Lassa entry inh,Shiga toxin inh
O=S(=O)(Oc1ccc(Cl)cc1)c1cccc2cccnc12,?,16*,?,35
Cc1cccc(C)c1OCCn1nc(C(=O)O)c2ccccc2c1=O,10µM*,-2,6.3µM*,-2
NC(=O)c1cc(S(=O)(=O)N2CC=C(c3ccccc3)CC2)cs1,.,-4,.,-6
O=C(Nc1cccc(NC(=O)c2ccc3c(c2)OCO3)c1)c1ccccc1,-25%[46.1 µM],24*,9%,48
O=C(CSc1nc(-c2ccccc2)cs1)NC(=O)NCc1ccco1,-14%,25*,-13%,19
CC(C)c1nn2c(=O)cc(COC(=O)c3ccccc3NC(=O)c3cccc(Cl)c3)nc2s1,.,.,17%[46.1 µM],.
O=C(O)c1ccc(Oc2ccc([N+](=O)[O-])cc2)c([N+](=O)[O-])c1,11%,.,14%,.
CC(C)C(=O)Nc1ccc2c(c1)nc(CCN1CCN(c3ccccn3)CC1)n2C,-1%[46.1 µM],8,17%[46.1 µM],-8
Cc1cc(C(=O)N/N=C/c2cc(Br)cc(Br)c2OC(=O)c2cccc(F)c2)n[nH]1,18µM*,1,12µM*,-13
Cc1ccccc1C1C(=O)c2ccccc2C1=O,.,1,.,-3
COC(=O)c1ccn(Cc2ccccc2Cl)n1,-29%[46.1 µM],44*,5%,63*
Cc1ccc(S(=O)(=O)N2CCCOC2CNC(=O)C(=O)NCCc2c[nH]c3ccccc23)cc1 (centres undefined),?,73*,?,96*
O=C(Nc1ccc(CN2CCCCC2)cc1)c1cccc(Br)c1,?,21*,?,42*
Cc1cccc(OCCn2c(=O)sc3ccccc32)c1,21%,36*,?,79*
COc1cc(/C=C2/SC(=S)N(CC3CCCO3)C2=O)ccc1O (centres undefined),?,21*,?,41*
